# Test system: LXRb homodimer (NR concentration 270 nM)
# Assay: PBM binding z-score (relative to random genomic background probes); higher = stronger binding; sequences stand for … in GC…GCGATTGACAGCGTAGAATGAAGG
# Outline: (§1)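 Custom Agilent 4×180K protein-binding microarrays carried double-stranded probes. Their 34-nt variable regions held direct-repeat seeds, single-nucleotide variants, half-site ablations and random human genomic background sequences. Arrays were incubated 1 h with ligand-free nuclear receptor dimers in PBS pH 7.4, 2% milk, 0.02% Triton X-100, 1 mM DTT, 0.2 mg/mL BSA and 0.4 mg/ml salmon testes DNA. Antibodies against each partner (one per run) detected binding, and scanned fluorescence was regression-normalized. Binding z-scores use random background probes as reference.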
row,Sequence,PBM binding z-score
1,CGAACTAGGTCAGAACAGGACAGTGAAGGATGAT,-0.174
2,TCTTGTAGATCAAAGGTTATGAAAGCCGAAGCCT,0.156
3,CGTCCAAGGTCATAGGAGGTCCGTGAAGACAGAT,0.8
4,TCGCGTAGGTTAGTCGGGGCATTCAGCCAACATA,-0.797
5,ATCTCTAAGTAAGACTCAGTTCAGTGAAGAACGC,0.924
6,CCTACGGGGCCATCAGGTCATTGATATCAACGTT,-0.245
7,ACTAGCAGGCCCAGGGTCACTCAAGATTAGTCCG,-0.913
8,AGTCAAAGTTCACTAGGTAACGTACGATTCAGCT,0.963
9,TATACAGGGTCAAAGGCCAGAGGACGAATGTCGA,2.59
10,CCTATTAGTTGACCATAAGGGCAACAGAAGCTCG,0.473
11,GTACCAAGGTGAATAGGTCTTTGATGAGTAGGCG,-0.363
12,AGAATGAGGTTATACGTAGATAAGGGAAGAAAGT,0.00672
13,CGTCCAAGGTCAAGGTTAGTGAAAGAGACTCGAA,0.41
14,CGTCCAATGTCAGAGAGGTCAGTGAATGCCGAGT,0.168
15,CCTAGCAGGCCAGGCTCACTCAAGCATTTCGCTT,-0.617
16,CAAACTAGGTCACGAAAGGACAAAGTCGAATGAC,0.368
17,TCTTGTAGATCAAGAAGGTTAAGAAAGCCTGAGT,-0.584
18,GGAACGAGGGCATTCGAGTTAATAGCATGGCGAT,-0.759
19,CTACCAAGGTGAACAAGGCCGTTGATTACTATTC,-0.622
20,TCTGCAAGGTCAGTTGGTCAGCTAACGAGCTGCC,1.17

row,Sequence,PBM binding z-score
1,GCTAGAAGGCCATTTGGGTCACTCAATGACGGGC,-0.706
2,CGTCAAAGTGCAACTAAGGTAACGTAAAGCACGC,-0.623
3,TCATATAGGTAAATGCTTGGTGAAAGTCCGATCT,-0.0277
4,TTACCAAGGTGAAACGTCGTTGATGCACGCCTTG,-0.495
5,CGTCCAAGGTCATAGGAGGGCAGTGAAGACAGAT,0.284
6,CCTAGCAGGCCAGGGTAACTCAAGCATTTCGCTT,-1.09
7,CATGCAGGGTCAGCTAGGCCAGAGTAGGGACGGC,-0.151
8,TCATATAGGTAGATGCTAGGTGAAAGTCCGATCT,-0.423
9,GCTTGTTGATCAAGGTTAAGAAAGACTAAGCTAA,-0.437
10,GCTAGCAGGCCATATGGGTCACTCAATGACGGGC,-0.907
11,CGTCAAAGTTAAACTAAGGTAACGTAAAGCACGC,0.169
12,CCTGCTAGGTCATGGTCAACTAATCTACAGTATG,-0.184
13,CAAACTAGGTCAAAGGTGAAAGTCGAGCCAACCA,0.619
14,ATCTCTAGGTAACCAAGTTCATTGAATGCCGAAC,1.1
15,TCTTGTTGGTCAAAGGTCACACACTCGAAATGCG,2.85
16,ATCTCTAGGTAATCAAGTTCAGTGAATGCCGAAC,0.711
17,TCGAGTAGGTTACCAATGGGGCATTGAGCTTTCT,-1.11
18,CGAACTAGGTCAGAACAGGACAGTAAAGGATGAT,-0.326
19,ATACCAAGGTGATCGTGAGCTCGTTGATACTAAC,-0.116
20,GCTAGCAGGCCACTTGGGTCACTCAATGACGGGC,-0.778

# Test system: PPARa:RXRa (NR concentration 270 nM, RXRa partner concentration 90 nM)
# Assay: as above
# Outline: as §1
row,Sequence,PBM binding z-score
1,CGAACTAGGTCAGAACAGGACAGTGAAGGATGAT,2.78
2,TCTTGTAGATCAAAGGTTATGAAAGCCGAAGCCT,4.58
3,CGTCCAAGGTCATAGGAGGTCCGTGAAGACAGAT,5.61
4,TCGCGTAGGTTAGTCGGGGCATTCAGCCAACATA,0.69
5,ATCTCTAAGTAAGACTCAGTTCAGTGAAGAACGC,0.0114
6,CCTACGGGGCCATCAGGTCATTGATATCAACGTT,2.46
7,ACTAGCAGGCCCAGGGTCACTCAAGATTAGTCCG,2.27
8,AGTCAAAGTTCACTAGGTAACGTACGATTCAGCT,4.79
9,TATACAGGGTCAAAGGCCAGAGGACGAATGTCGA,5.98
10,CCTATTAGTTGACCATAAGGGCAACAGAAGCTCG,0.814
11,GTACCAAGGTGAATAGGTCTTTGATGAGTAGGCG,1.23
12,AGAATGAGGTTATACGTAGATAAGGGAAGAAAGT,3.3
13,CGTCCAAGGTCAAGGTTAGTGAAAGAGACTCGAA,5.63
14,CGTCCAATGTCAGAGAGGTCAGTGAATGCCGAGT,2.69
15,CCTAGCAGGCCAGGCTCACTCAAGCATTTCGCTT,-0.794
16,CAAACTAGGTCACGAAAGGACAAAGTCGAATGAC,5.41
17,TCTTGTAGATCAAGAAGGTTAAGAAAGCCTGAGT,1.44
18,GGAACGAGGGCATTCGAGTTAATAGCATGGCGAT,1.58
19,CTACCAAGGTGAACAAGGCCGTTGATTACTATTC,1.25
20,TCTGCAAGGTCAGTTGGTCAGCTAACGAGCTGCC,3.4

row,Sequence,PBM binding z-score
1,GCTAGAAGGCCATTTGGGTCACTCAATGACGGGC,1.49
2,CGTCAAAGTGCAACTAAGGTAACGTAAAGCACGC,1.29
3,TCATATAGGTAAATGCTTGGTGAAAGTCCGATCT,1.12
4,TTACCAAGGTGAAACGTCGTTGATGCACGCCTTG,1.96
5,CGTCCAAGGTCATAGGAGGGCAGTGAAGACAGAT,5.68
6,CCTAGCAGGCCAGGGTAACTCAAGCATTTCGCTT,0.0169
7,CATGCAGGGTCAGCTAGGCCAGAGTAGGGACGGC,4.36
8,TCATATAGGTAGATGCTAGGTGAAAGTCCGATCT,0.819
9,GCTTGTTGATCAAGGTTAAGAAAGACTAAGCTAA,1.09
10,GCTAGCAGGCCATATGGGTCACTCAATGACGGGC,1.98
11,CGTCAAAGTTAAACTAAGGTAACGTAAAGCACGC,0.868
12,CCTGCTAGGTCATGGTCAACTAATCTACAGTATG,3.72
13,CAAACTAGGTCAAAGGTGAAAGTCGAGCCAACCA,7.19
14,ATCTCTAGGTAACCAAGTTCATTGAATGCCGAAC,2.14
15,TCTTGTTGGTCAAAGGTCACACACTCGAAATGCG,6.46
16,ATCTCTAGGTAATCAAGTTCAGTGAATGCCGAAC,1.01
17,TCGAGTAGGTTACCAATGGGGCATTGAGCTTTCT,0.992
18,CGAACTAGGTCAGAACAGGACAGTAAAGGATGAT,3.33
19,ATACCAAGGTGATCGTGAGCTCGTTGATACTAAC,0.174
20,GCTAGCAGGCCACTTGGGTCACTCAATGACGGGC,0.888

# — the supplement of paper PMC6555819
